The values below come from PubChem BioAssay (NCI).

The structures appear in SMILES notation. Compounds without any hit were thinned out: in the full panel of roughly 83,000, 20% have a hit.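 A percent growth of 40 corresponds to 60% growth inhibition; 0 means no net growth; -100 means all cells died. Active threshold: below 10.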 Values without a mark were called inactive. Active and inactive are the calls of the source.

Holding throughout (assay): NCI-60 one-dose screen, 48 h (100 = growth as untreated, 0 = no growth, -100 = all killed)
The subject of one experiment is SK-MEL-2 melanoma. The following applies: 10 µM unless noted.
For the next experiment, the system named is EKVX NSCLC. The conditions noted are these: 10 µM unless noted.
Another experiment concerns SN12C renal. The following applies: 10 µM unless noted.
A further experiment relates to UO-31 renal. The following applies: 10 µM unless noted.
A further experiment relates to TK-10 renal. The following applies: 10 µM unless noted.
A further experiment deals with ACHN renal. The conditions noted are these: 10 µM unless noted.
A further experiment deals with A498 renal. The conditions noted are these: 10 µM unless noted.
The subject of another experiment is CCRF-CEM leukemia. The following applies: 10 µM unless noted.
For the next experiment, the system named is MOLT-4 leukemia. The conditions noted are these: 10 µM unless noted.
A further experiment relates to SR leukemia. The conditions noted are these: 10 µM unless noted.
A further experiment relates to RPMI-8226 leukemia. The following applies: 10 µM unless noted.
The subject of another experiment is OVCAR-8 ovarian. The following applies: 10 µM unless noted.
The next experiment concerns OVCAR-5 ovarian. The following applies: 10 µM unless noted.
The test system of the next experiment is OVCAR-4 ovarian. The following applies: 10 µM.
Another experiment relates to SK-OV-3 ovarian. The following applies: 10 µM unless noted.
The next experiment deals with IGROV1 ovarian. The conditions noted are these: 10 µM unless noted.
The next experiment concerns OVCAR-3 ovarian. The conditions noted are these: 10 µM unless noted.
In another experiment the test system is HS 578T breast. The following applies: 10 µM unless noted.
A further experiment has as its system NCI/ADR-RES ovarian. The following applies: 10 µM unless noted.
The subject of a further experiment is CAKI-1 renal. The conditions noted are these: 10 µM unless noted.

With `CCCCC1COc2cccc3c2N1C=C/C3=C\C(=O)n1ccc2ccccc21` (stereo unspecified), the growth is 70.7% in the experiment on SK-MEL-2 melanoma; 82.9% in the experiment with EKVX NSCLC; 94.7% in the experiment with SN12C renal; 57.5% in the experiment with UO-31 renal; 118% with TK-10 renal; 88.5% in the experiment with ACHN renal. Further, the growth in the experiment on A498 renal is 70.1%; in the experiment on CCRF-CEM leukemia, 67%; in the experiment with MOLT-4 leukemia, 40.9%; in the experiment with SR leukemia, 16.5%; with RPMI-8226 leukemia it was 65.7%; in the experiment on OVCAR-8 ovarian, 91.8%. Further, the growth was 94.5% in the experiment on OVCAR-5 ovarian; 65.2% in the experiment with OVCAR-4 ovarian; 77.1% in the experiment on SK-OV-3 ovarian; 70.2% in the experiment on IGROV1 ovarian; 68.4% in the experiment with OVCAR-3 ovarian; 88% in the experiment on HS 578T breast. In addition, the growth in the experiment with NCI/ADR-RES ovarian was 67.2%.
In the case of `Cc1cccc(C[C@H](NC(=O)Nc2ccc(Cl)cc2F)C(=O)N[C@@H]2C(=O)N3C[C@H](O)C[C@H]3C(=O)N3CCCC[C@H]3C(=O)N[C@@H](C)C(=O)N3C[C@H](C)C[C@H]3C(=O)O[C@H]2C)c1`, the growth with SK-MEL-2 melanoma was 0.151% (active); in the experiment on EKVX NSCLC it was 24.6%; with SN12C renal, 9.57% (active); in the experiment with UO-31 renal, 10.3%; in the experiment on TK-10 renal it was 29.2%; in the experiment with ACHN renal, 8.94% (active). Moreover, the growth in the experiment on A498 renal is -4.82% (active); with CCRF-CEM leukemia, 31%; in the experiment on MOLT-4 leukemia it was 14.7%; in the experiment on SR leukemia, 11%; in the experiment with RPMI-8226 leukemia, 6.39% (active); in the experiment on OVCAR-8 ovarian, 13.5%. The growth was 6.86% (active) with OVCAR-5 ovarian; 7.83% (active) with OVCAR-4 ovarian; 9.47% (active) with IGROV1 ovarian; -26.4% (active) in the experiment on OVCAR-3 ovarian; 10.9% in the experiment with HS 578T breast; 89.9% in the experiment with NCI/ADR-RES ovarian.
`Clc1ccc(/C=N/Nc2nc3ccccc3s2)c(Cl)c1`: the growth is 112% in the experiment with SK-MEL-2 melanoma; 66.9% in the experiment with EKVX NSCLC; 95.3% in the experiment with SN12C renal; 68.2% in the experiment with UO-31 renal; 95.4% with TK-10 renal; 82.8% in the experiment on ACHN renal. In addition, the growth with A498 renal is 81.6%; in the experiment with CCRF-CEM leukemia, 80.5%; in the experiment on MOLT-4 leukemia, 98.4%; with SR leukemia, 91%; with RPMI-8226 leukemia it was 91.2%; with OVCAR-8 ovarian, 79.3%. Moreover, the growth is 103% in the experiment with OVCAR-5 ovarian; 74% in the experiment with SK-OV-3 ovarian; 67% in the experiment on IGROV1 ovarian; 87.3% in the experiment with OVCAR-3 ovarian; 84.8% in the experiment with HS 578T breast; 89.7% in the experiment on NCI/ADR-RES ovarian.
In the case of `C=C(C)[C@@H]1CC[C@]2(COC(=O)c3ccccc3C(=O)O)CC[C@]3(C)[C@H](CC[C@@H]4[C@@]5(C)CC[C@H](OC(=O)c6ccccc6C(=O)O)C(C)(C)[C@@H]5CC[C@]43C)[C@@H]12`, the growth is 23.8% [100 µM] in the experiment with SK-MEL-2 melanoma; 39.5% [100 µM] in the experiment on EKVX NSCLC; 27.8% [100 µM] with SN12C renal; 27.7% [100 µM] in the experiment with UO-31 renal; 21.8% [100 µM] in the experiment with TK-10 renal; -55.6% [100 µM] (active) in the experiment on ACHN renal. In addition, the growth with CAKI-1 renal was 10.7% [100 µM]; with CCRF-CEM leukemia, 46.4% [100 µM]; with MOLT-4 leukemia, 39.9% [100 µM]; in the experiment with SR leukemia, 63.8% [100 µM]; in the experiment with RPMI-8226 leukemia it was 28.4% [100 µM]; with OVCAR-8 ovarian it was 46.7% [100 µM]. In addition, the growth in the experiment on OVCAR-5 ovarian is 105% [100 µM]; in the experiment with SK-OV-3 ovarian, 47.9% [100 µM]; in the experiment on IGROV1 ovarian, 31% [100 µM]; with OVCAR-3 ovarian it was 2% [100 µM] (active); with HS 578T breast it was -3.77% [100 µM] (active); in the experiment on NCI/ADR-RES ovarian it was 23.1% [100 µM].
`Cn1cc(-c2nnc(-c3cn(C)c4ncccc34)o2)c2ccccc21`: the growth is 34.4% in the experiment with SK-MEL-2 melanoma; 49.9% in the experiment on EKVX NSCLC; 28.4% with SN12C renal; 18% in the experiment on UO-31 renal; 69.9% with TK-10 renal; 36% in the experiment with ACHN renal. Besides, the growth in the experiment on A498 renal was -20.3% (active); with CCRF-CEM leukemia, 49.8%; with MOLT-4 leukemia it was 18.3%; in the experiment with SR leukemia it was 19.1%; in the experiment on RPMI-8226 leukemia, 31.3%; in the experiment on OVCAR-8 ovarian, 49.8%. Also, the growth was 55.5% in the experiment with OVCAR-5 ovarian; 36.5% with OVCAR-4 ovarian; 28% with IGROV1 ovarian; -12% (active) in the experiment on OVCAR-3 ovarian; 30.9% with HS 578T breast; 11.9% with NCI/ADR-RES ovarian.
Turning to `COc1ccc(C(=O)c2nccc3cc(OC)c(OC)cc23)cc1OC`, the growth in the experiment on SK-MEL-2 melanoma was 108%; in the experiment with EKVX NSCLC, 90.1%; in the experiment on SN12C renal, 72.1%; with UO-31 renal, 82.8%; with TK-10 renal it was 132%; in the experiment on ACHN renal, 91.7%. In addition, the growth is 64.6% with A498 renal; 132% with CCRF-CEM leukemia; 103% with MOLT-4 leukemia; 102% with SR leukemia; 133% with RPMI-8226 leukemia; 94.3% in the experiment on OVCAR-8 ovarian. In addition, the growth in the experiment with OVCAR-5 ovarian is 86.5%; in the experiment on SK-OV-3 ovarian it was 108%; in the experiment with OVCAR-3 ovarian, 87.2%; in the experiment on HS 578T breast it was 98%; in the experiment with NCI/ADR-RES ovarian, 83.9%.
With `C[n+]1cccc(NC(=O)c2ccc3ccc4ccc(C(=O)Nc5ccc[n+](C)c5)nc4c3n2)c1`, the growth with SK-MEL-2 melanoma was 56.9%; in the experiment on EKVX NSCLC, 68.1%; in the experiment on SN12C renal, -14.8% (active); in the experiment on UO-31 renal, 65.4%; with TK-10 renal, 94.2%; in the experiment with ACHN renal, 41.8%. In addition, the growth in the experiment with CAKI-1 renal is 52.3%; with MOLT-4 leukemia, 71.5%; with SR leukemia, 75%; in the experiment with RPMI-8226 leukemia, 61.5%; with OVCAR-8 ovarian, 62.5%; with OVCAR-5 ovarian, 79.5%. Besides, the growth in the experiment with SK-OV-3 ovarian is 8.34% (active); with IGROV1 ovarian it was 32.3%; with OVCAR-3 ovarian it was 62.4%; with HS 578T breast it was 74.7%.
For the molecule `CCCCOC(=O)c1c(C)[nH]c(/C=C2\N=C(c3ccc[nH]3)C=C2OC)c1C`, the growth is -64.6% (active) in the experiment with SK-MEL-2 melanoma; -8.89% (active) in the experiment with EKVX NSCLC; 8.83% (active) with SN12C renal; -72.2% (active) in the experiment on UO-31 renal; 9.12% (active) with TK-10 renal; -40.4% (active) in the experiment with ACHN renal. The growth in the experiment with CAKI-1 renal is -29.2% (active); in the experiment on MOLT-4 leukemia, 8.13% (active); in the experiment with SR leukemia it was 14.5%; in the experiment on RPMI-8226 leukemia it was -32.1% (active); in the experiment with OVCAR-8 ovarian, 7.7% (active); in the experiment on OVCAR-5 ovarian it was 11%. For the same molecule, the growth was 3.84% (active) in the experiment on OVCAR-4 ovarian; 34.7% in the experiment with SK-OV-3 ovarian; -37.6% (active) with OVCAR-3 ovarian; -23.2% (active) with HS 578T breast; 8.85% (active) in the experiment on NCI/ADR-RES ovarian.
